# MITF primary = MITF inhibitors, primary screen, biochemical, AlphaScreen, human. inhibition, % at 2.6 µM. Microphthalmia-associated transcription factor (Homo sapiens), O75030. AID 1259374, 2018. 650,000 compounds, 0.91% hits. AlphaScreen MITF homodimerization, bead proximity signal; in the data active = inhibition above about 50%;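 also: 0% = vehicle wells with protein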
# GPR151 activ = activators of human GPR151, primary screen, cell-based, PathHunter beta-arrestin, luminescence; PathHunter beta-arrestin GPR151 cells; AID 1508602, 2020; G-protein coupled receptor 151 (Homo sapiens), Q8TDV0; 650,000 compounds, 1% hits; activation, % at 11.2 µM; in the data active = activation above about 4.9%;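 also: 0% = median of compound wells and 100% = cells with positive control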
# TEAD-YAP block = TEAD-YAP interaction inhibition, primary screen, TEAD-YAP interaction inhibitor project, luminescence, HEK-TIYL cells; 640,000 compounds, 1.4% hits; TEAD-Gal4/YAP UAS-luciferase luminescence; inhibition, % at 9.12 µM; in the data active = inhibition above about 32%;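 also: 0% = median of test compound wells and 100% = reference inhibitor wells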
# FBW7 act = FBW7 E3 ligase activators, primary screen, biochemical, AlphaScreen, human; 650,000 compounds, 0.13% hits; AlphaScreen FBW7–phospho-cyclin E peptide binding, activator screen; F-box/WD repeat-containing protein 7 (Homo sapiens), Q969H0; normalized activity (activation), % at 26.1 µM; AID 1259310, 2017; in the data active = normalized activity above about 1.9%;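 also: purified mutant Fbw7 with reduced substrate affinity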
# Target sequence (Q969H0 whole entry, looked up): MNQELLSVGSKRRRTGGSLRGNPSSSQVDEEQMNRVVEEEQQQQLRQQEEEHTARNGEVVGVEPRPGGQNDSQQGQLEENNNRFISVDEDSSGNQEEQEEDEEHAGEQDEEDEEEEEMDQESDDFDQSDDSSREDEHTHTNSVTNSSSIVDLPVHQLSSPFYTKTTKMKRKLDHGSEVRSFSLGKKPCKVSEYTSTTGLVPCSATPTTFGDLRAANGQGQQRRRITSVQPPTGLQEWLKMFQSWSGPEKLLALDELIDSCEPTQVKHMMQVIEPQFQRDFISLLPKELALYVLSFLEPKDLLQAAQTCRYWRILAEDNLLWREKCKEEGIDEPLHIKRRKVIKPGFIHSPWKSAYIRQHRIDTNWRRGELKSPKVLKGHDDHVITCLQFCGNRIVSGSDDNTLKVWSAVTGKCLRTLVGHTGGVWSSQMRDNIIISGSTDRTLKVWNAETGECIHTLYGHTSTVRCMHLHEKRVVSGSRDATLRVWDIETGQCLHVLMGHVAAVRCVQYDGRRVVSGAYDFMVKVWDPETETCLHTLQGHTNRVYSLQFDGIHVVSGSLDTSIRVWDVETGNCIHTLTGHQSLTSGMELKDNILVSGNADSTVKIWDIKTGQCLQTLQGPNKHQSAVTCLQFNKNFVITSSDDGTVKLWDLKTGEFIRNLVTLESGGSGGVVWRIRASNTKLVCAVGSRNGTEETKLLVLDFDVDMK
# GPR151 confirm = GPR151 activators, triplicate retest, confirmation, cell-based, PathHunter beta-arrestin, luminescence | GPR151 PathHunter beta-arrestin cells, 90 min; % of EA-reagent control over plate median | activation, % at 11.2 µM | shares compounds with GPR151 activ | 6,700 tested, under 10 active;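 active = mean percent activation across replicates above the confirmation screen cutoff of 4.91%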
# GPR119 ag = GPR119 activators in beta-arrestin cells, counter-screen for GPR151 activator project, cell-based, PathHunter beta-arrestin, luminescence, triplicate; shares compounds with GPR151 activ; 90 min; 0 = compound-well median, 100 = enzyme-acceptor control; activation, % at 11.2 µM; 6,700 compounds, 0.3% hits;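 active = mean percent activation in the counterscreen above 29.09%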;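 also: counterscreen on off-target GPR119 to flag nonselective hits from the GPR151 activator screen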
# * marks the source's active call; other numbers are inactive results; x = no result shown; ! = not confirmed by another sample. Only some compounds are listed: those with a hit (about 3.4% of all), similar ones and a draw of the others.
SMILES,MITF primary,GPR151 activ,TEAD-YAP block,FBW7 act,GPR151 confirm,GPR119 ag
c1nc(NC2CC2)c2[nH]c(N3CCOCC3)nc2n1,9,5.0*,4,0,-1,1
Cc1c(C(=O)Nc2ccc(F)cc2Cl)sc2ncn(CC(=O)N3CCC(C)CC3)c(=O)c12,6,0,9,0,x,x
CCN(CC)CCn1cnc2c(=O)oc3ccccc3c21,0,1,5,0,x,x
Cc1ccc(OCC(=O)NCC(C)NC(=O)COc2ccc(C)cc2)cc1 (stereo unspecified),0,-1,3,0,x,x
O=C1C2C(c3ccc(F)cc3)OC3(C(=O)c4ccccc4C3=O)C2C(=O)N1Cc1ccccc1 (stereo unspecified),10,5.6*,14,0,0,5
Cc1cc2oc(C(=O)NCCc3ccc(S(N)(=O)=O)cc3)c(C)c2cc1C,9,10.0*,10,0,1,-3
Cc1ccc(NC(=O)CCc2nnc3ccc(N4CCC(C)CC4)nn23)cc1,-24,5.0*,3,0,0,-5
Cc1c(C(=O)Nc2ccccn2)sc2ncnc(N3CCN(c4ccccc4F)CC3)c12,18,0,-4,0,x,x
Cn1c(Nc2ccc(-n3cc(CC(=O)NCc4nc5ccccc5[nH]4)c4ccccc43)nn2)nc2ccccc21,10,1,-16,0,x,x
CCOc1ccccc1C(=O)Nc1ccc(-c2cn3c(C)csc3n2)cc1,8,1,1,0,x,x
C=CCNC(=O)C1CCN(C(=O)NCc2ccccc2)CC1,0,10.0*,1,0,0,-1
CC(C)C[C@H]1NC(=O)[C@@H]2C[C@H](NC(=O)c3cccc(F)c3F)CN2C1=O,-2,0,-10,0,x,x
CCCCCn1c(N2CCCC2)nc2c1c(=O)[nH]c(=O)n2C,7,0,4,0,x,x
CCOC(=O)CN1C(=O)N[C@@H](c2cccc(C(F)(F)F)c2)C(C(C)=O)=C1C,4,10.0*,x,0,1,12
COc1ccc(/C=N/NC(=O)COc2ccc(C)cc2)cc1O,7,0,-6,0,x,x
COc1ccc(/C=N/NC(=O)COc2cccc(C)c2)cc1O,1,14*,2,0,1,-2
Cc1noc(C)c1-c1nc2ncnc(NC3CC3)c2[nH]1,4,5.5*,-14,0,0,-4
S=C(NCCN1CCOCC1)Nc1cccc2ccccc12,2,5.3*,-3,0,0,-10
CCC[C@@H]1NC(=O)[C@@H]2C[C@H](NC(=O)N[C@@H](C)c3ccccc3)CN2C1=O,-11,-1,-5,0,x,x
COC(=O)C1=C(C)N(Cc2ccccc2)C(=O)N[C@H]1c1cccc(C(F)(F)F)c1,-10,8.6*,x,0,-1,-10
CCOc1ccc(C(=O)Nc2nnc(S(=O)(=O)N3CCCCC3)s2)cc1,9,5.0*,-16,0,0,-1
COc1ccc(OC)c(C(=O)CC2(O)C(=O)Nc3ccc(Br)cc32)c1 (stereo unspecified),-3,5.8*,-17,0,0,-5
COc1ccc(Nc2ncnc3c2cnn3-c2ccc(Cl)cc2)cc1Cl,1,11*,-3,0,-1,-8
CCCCOC(=O)C1=C(C)NC(=O)NC1c1ccc(OCC)cc1 (stereo unspecified),0,1,5,0,x,x
COc1cccc(CNc2nc3ccccc3n3nnnc23)c1,-3,-1,-23,0,x,x
CCOC(=O)c1oc2ccccc2c1NC(=O)C1CCCCC1,10,0,-4,1,x,x
CC1CCCCC1NC(=O)Cn1nc(-c2ccc(Cl)cc2)ccc1=O (stereo unspecified),4,5.6*,4,0,1,-4
CCOC(=O)CCNC(=O)N1CCCC(CCC(=O)N(C)CCc2ccccn2)C1 (stereo unspecified),-6,0,-4,0,x,x

# Screens as filed in PubChem.
